Experimental data published in ChEMBL document CHEMBL3988442, “University of Dundee, Small-Polar-MMV Screening Library” (2021).
Screen size: about 48,000 compounds; about 13,000 (27%) showed an effect of 50% or more. The list shows a part of the results.

These compounds were tested on Wolbachia pipientis (assay: Anti-Wolbachia Cell-Based Screen). Details: 5 µM.
Type: functional
Set-up: scale not given: in the data most compounds retested in dose-response had high values

SMILES	Percent Effect [%]
CS(=O)(=O)N[C@H]1CN(C(=O)CCc2ccco2)C[C@@H]1C1CC1	-12.24
COc1c(CNC(c2ccc(F)cc2)C(C)(C)C)c(C)nn1C (stereo not given)	23.53
COCCN1C(=O)[C@H]2CC[C@@H]1CN(Cc1nnc(-c3ccccc3)o1)C2	112.1
CNc1nccc(C2CCCCN2Cc2cnn3cccnc23)n1 (stereo not given)	117.1
CCc1nnsc1C(=O)N(C)Cc1ccc(C)o1	0.8104
Cc1nc(-c2ccc(Cl)s2)sc1C(=O)O	9.091
COc1ccc(COCC(O)CN(C)c2ccc(C)cc2C)cc1 (stereo not given)	10.8
CCS(=O)(=O)c1ccccc1N1CCC(NC(C)=O)CC1	-10.39
COCCn1cc(C(=O)NC2CCS(=O)(=O)C2)c2ccccc2c1=O (stereo not given)	102
COc1ccc(C(=O)C2CCCN(c3nccc(N)n3)C2)c(C)c1 (stereo not given)	21.82
CO[C@@H]1CN(c2ccccc2)S(=O)(=O)[C@@]12CCN(Cc1ccccc1)C2	116.8
CCCN1CCc2nc(SCc3ccccc3)[nH]c(=O)c2C1	19.11
CN1CCN(Cc2cnc3n2CCN(C(=O)c2ccoc2)C3)CC1	1.07
COCc1cn(C2CCN(C(=O)c3ccc(F)c(C)c3)CC2)nn1	14.23
CNc1cc(CCNC(=O)CC(C)C)nc(-c2ccccn2)n1	101.5
Cc1cccc(OCCNC(=O)CN2CCCC2Cn2cncn2)c1 (stereo not given)	115.7
Cn1nc(Cn2ccnc2)c2c1CN(c1nccs1)C2.O=C(O)C(F)(F)F.O=C(O)C(F)(F)F	4.707
Cc1nc(CNCC(O)COc2ccc3c(c2)OCO3)cs1 (stereo not given)	-10.52
COCCN1CCC2(CC1)CC(COC)N(c1ncccn1)C2.O=C(O)C(F)(F)F.O=C(O)C(F)(F)F (stereo not given)	-10.3
COCC(=O)N1C[C@H]2CN(Cc3csc(C)n3)C(=O)[C@H]2C1.O=C(O)C(F)(F)F	-18.32
CS(=O)(=O)C1=C(O)C(=O)N(c2ccccc2)C1c1ccccc1 (stereo not given)	110.5
Cc1[nH]nc(CCC(=O)NCC2COc3ccccc3C2)c1C (stereo not given)	-76.22
Cc1cc(C)n2nc(C(=O)N3CCCC4(CCOC4)C3)cc2n1 (stereo not given)	-5.928
CN(C)c1ccc(-c2cccc(-c3ccn(CCCO)n3)c2)nn1	106.7

SMILES	Percent Effect [%]
CCCc1cc(NC(=O)c2ccc(Cl)c(N3CCNC3=O)c2)n[nH]1	5.533
O=S1(=O)c2cnccc2OC(COc2ccccc2)CN1CC1CC1 (stereo not given)	96.1
CN1C(=O)CCCC12CCCN(Cc1nccs1)C2.O=C(O)C(F)(F)F (stereo not given)	-2.009
CC(C)C(=O)N(C)Cc1nc(N2CCCC2)ncc1-c1ccncc1.Cl	82.87
CC1=C(C(=O)N(C)Cc2noc3c2CCCC3)C(C)NC(=O)N1 (stereo not given)	99.57
NC(=O)c1nc(-c2cccc(Cl)c2)oc1N	102.5
COCCc1noc(CN2CC(n3nc(C)cc3C)C2)n1	87.49
CS(=O)(=O)CCN1CCN(c2ccc(Cl)cn2)CC1	-5.169
Cc1ccc(C2CSCCN2CCS(C)(=O)=O)cc1 (stereo not given)	-9.324
CC(C)N1CCCC(C(=O)N2CCN(c3cnn(C)c(=O)c3)CC2)C1 (stereo not given)	-17.55
CC(C)[C@@H]1CN(CCOc2ccccc2)C[C@H]1NS(=O)(=O)N(C)C	3.365
Cc1nccn1C1CCCN(C(=O)c2cnn(C)c2C2CC2)C1 (stereo not given)	89.3
CCOC1CCN(C(=O)c2csc(S(N)(=O)=O)c2)CC1	18.04
COCC(=O)NC1CC2(CCN(CCO)CC2)c2ccccc21.O=C(O)C(F)(F)F (stereo not given)	86.71
COCC(O)CN1CCC(=O)N(CC2CC2)Cc2ccccc21 (stereo not given)	108.3
Cc1nc(CC(C)C)cc(C(=O)N2C[C@@H](CN(C)C)[C@@H](CO)C2)n1	-9.006
COc1ccc(CN2CCC3(CC2)C(C(=O)O)CC(=O)N3C)cc1Cl (stereo not given)	2.306
O=C(O)C1(n2ccc(-c3ccco3)n2)CCN(Cc2ccsc2)CC1	105.5
CCN(C)S(=O)(=O)NCC(O)c1cc2ccccc2s1 (stereo not given)	-28.91
CCN1CCOC(CNCc2cnc(N(CC)CC)s2)C1 (stereo not given)	78.01
CC(C)CCC(=O)NCCc1ccn(-c2ccccc2)n1	127.8
Cc1ccc(S(=O)(=O)N2CCN(CCCn3ccnc3)CC2)cc1	-7.959
Cc1nc(C)c(C(=O)N2CCc3ccc(F)cc3C2C)o1 (stereo not given)	2.437
O=C(CS(=O)(=O)C1CCCC1)NC1CCCc2cc(OC(F)F)ccc21 (stereo not given)	-7.219

SMILES	Percent Effect [%]
CSC1(CNC(=O)N(C)Cc2ccc(C)s2)CCOCC1	-11.34
CN(C(=O)c1cccc(NCc2cccs2)c1)C(C1CC1)C1CC1	113
COc1cc(F)c(CN2CCN(CC(C)C)C(=O)C2C)cc1OC (stereo not given)	4.949
Cc1nn(C)c(C)c1C1CCCN1CC(=O)Nc1ccncc1 (stereo not given)	1.396
CN(C)c1ncc(-c2cc(C(=O)O)n(CC3CC3)c2)cn1	1.495
COCc1nc2c(o1)CN(C(=O)NCc1ccccc1)C2	27.3
CN(C)C(=O)N1CCc2c(nnn2C)C1COCc1ccccc1 (stereo not given)	-4.916
CN(Cc1nc(CC2CC2)no1)CC1Cc2ccccc2O1 (stereo not given)	1.11
Cc1ccc(CN(C)Cc2cc(C3CC3)[nH]n2)c(O)n1	7.171
CC(Cn1cncn1)NCc1nncn1C1CCCCC1 (stereo not given)	-14
CNC(=O)c1ccc(CN2CCN(C3=NCC(C)(C)S3)CC2)cc1	129.2
Cn1ccc2c(-c3ccc(NC4CC4)nn3)ccnc21	-7.533
COc1ncccc1C(=O)N1CCC2(CC1)CC(OC)CO2.O=C(O)C(F)(F)F (stereo not given)	101.4
Cc1ccc(CN2Cc3nnn(C)c3C(COCCN(C)C)C2)s1.O=C(O)C(F)(F)F.O=C(O)C(F)(F)F (stereo not given)	3.026
CCC1CCC(NCCN2CCOCC2)CC1 (stereo not given)	-1.764
Cc1ccc2c(c1)C(N(C)C)CC21CCN(CCO)CC1.O=C(O)C(F)(F)F.O=C(O)C(F)(F)F (stereo not given)	1.059
CN(CC1CCOCC1)C(=O)NCCCN1CCCCC1	-10.18
O=C(Cn1ccc2ccccc21)Nc1cc(N2CCCC2)ncn1	-7.456
COc1ccc(OC)c(NC(=O)c2nc3ccccc3n(C)c2=O)c1	10.54
CC(=O)N1CCC(N2CC[C@H](c3nc4cc(F)ccc4o3)C2)CC1	-6.986
CN(Cc1cccc(-n2cccn2)c1)c1cc(N2CCCC2)nc(N)n1	13.85
Cn1cc(Cl)c(CN2CCn3nc(C(=O)N4CCCC4)cc3C2)n1	-5.174
CC(C)=CCN1C[C@H]2CC[C@@H]1CN(Cc1coc(C)n1)C2	-7.778
COc1ccc(C)cc1NC(=O)Cn1nc(C)c(C#N)c1N	-0.6679

SMILES	Percent Effect [%]
Cc1noc(C)c1CCC(=O)NC(C)c1nnc2n1CCCCC2 (stereo not given)	-4.207
Cc1oc(-c2ccco2)nc1CN1CCc2cnc(C(C)C)nc2C1	92.73
CS(=O)(=O)N1CCCC1c1cccc(Cc2ccccc2F)n1 (stereo not given)	107.7
Cn1cc(CN2CCN(Cc3nccn3C)CC2)cn1	-17.17
Fc1cccc(C(NCc2ncc[nH]2)c2ccccc2)c1 (stereo not given)	-7.792
COc1ccc(-c2nc(CN3CC(n4nc(C)cc4C)C3)no2)cc1	-0.6245
CCN1CC(C(=O)NCc2cccc(SC)c2)CC1=O (stereo not given)	-13.72
CC(C)C(NC(=O)NCc1cccnc1N(C)C)c1cccs1 (stereo not given)	97.46
CCC(C)C(=O)N(Cc1ccccn1)C1CC1 (stereo not given)	-10.35
CN(CCc1cnn(C)c1)C(=O)CN1C(=O)OC[C@@H]1c1ccccc1	-15.8
O=S(=O)(C1CC1)N1CCOC2(CCCN(c3cccc(F)c3)C2)C1 (stereo not given)	7.053
Cc1ccc(NC2(C(=O)NC(C)c3ncn[nH]3)CCCC2)cc1 (stereo not given)	4.641
CN(C)C(=O)N1CC[C@H]2[C@H]1CCN2c1nncs1.O=C(O)C(F)(F)F	-1.539
CSC(C)CCN1CCC(n2cc(C3CCCCC3)nn2)CC1 (stereo not given)	-13.53
CCn1ncnc1C(C)NC(=O)CC1CCN(C(C)C)CC1 (stereo not given)	-18.67
CC(C)(C)OC(=O)N1CCC(NC2CCS(=O)(=O)C2)CC1 (stereo not given)	-18.26
CN(C)CCOCc1nnc2n1CCN(Cc1ccc(F)cc1)CC2.O=C(O)C(F)(F)F.O=C(O)C(F)(F)F	109.9
CCc1nc(CC(=O)NC(C#N)CC(C)C)cs1 (stereo not given)	0.9973
CN(C(=O)CN1CCC(c2cc3ccccc3[nH]2)CC1)C1CC1	-16.32
OCCC1CN(c2ncnc3[nH]cnc23)CCN1Cc1cccs1 (stereo not given)	9.965
Cc1cccc(N2CCC3(CCCN3Cc3cn(C)nc3C)CC2)n1	-1.763
COCc1ncc(CN2C[C@@H](C(=O)O)[C@H](C(C)C)C2)cn1	0.5192
COc1ccc(CNCc2ccnc(N3CCOCC3)c2)c(OC)c1	-1.923
